# PME-1 inh = PME-1 (human) inhibition. recombinant PME-1, FP-Rh probe fluorescence polarization. inhibition, % at 5.9 µM. hit rate 0.53% among 320,000. AID 2130;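 active means inhibition above the campaign mean of all compounds plus 3 SD, cut at about 26% in these data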;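 further: competitive labeling of PME-1 active site by serine hydrolase directed probe; 0% = PME-1 with DMSO and 100% = wells lacking PME-1 enzyme; inhibitors block probe labeling so polarization falls and inhibition rises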
# pPAFAH inh = inhibitors of human plasma PAF acetylhydrolase (pPAFAH) | Q13093 | recombinant pPAFAH, FP-rhodamine probe fluorescence polarization | inhibition, % at 3.39 µM | hit rate 1.5% among 330,000 | AID 463082;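 active means inhibition above the mean inhibition across the screen plus 3 SD, cut at about 25% in these data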;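 further: inhibitors block binding of the rhodamine activity-based probe so polarization drops; 0% = enzyme with DMSO and 100% = wells lacking pPAFAH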
# Target sequence (Q13093 whole entry, looked up): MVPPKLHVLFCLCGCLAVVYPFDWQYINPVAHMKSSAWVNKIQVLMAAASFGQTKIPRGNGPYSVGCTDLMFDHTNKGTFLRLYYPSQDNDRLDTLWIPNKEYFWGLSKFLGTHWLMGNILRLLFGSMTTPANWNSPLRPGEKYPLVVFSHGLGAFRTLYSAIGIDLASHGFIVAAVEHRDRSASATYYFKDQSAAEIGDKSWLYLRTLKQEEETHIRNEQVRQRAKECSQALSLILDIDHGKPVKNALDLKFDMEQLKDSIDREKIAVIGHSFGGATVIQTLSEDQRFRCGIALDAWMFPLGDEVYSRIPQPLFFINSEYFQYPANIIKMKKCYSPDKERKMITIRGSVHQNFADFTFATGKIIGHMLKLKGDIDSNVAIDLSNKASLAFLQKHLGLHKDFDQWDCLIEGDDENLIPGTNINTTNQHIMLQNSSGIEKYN
# PAFAH1B2 FP inh = PAFAH1B2 (human) inhibition. hit rate 1.2% among 340,000. inhibition, % at 3.39 µM. P68402. recombinant PAFAH1B2, FP-rhodamine activity probe, fluorescence polarization;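 active means inhibition above the mean of all tested compounds plus 3 SD, cut at about 24% in these data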;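 further: 0% = enzyme with DMSO and 100% = wells lacking PAFAH1B2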
# PAFAH1B3 FP inh = inhibitors of human PAFAH1B3; Q15102; recombinant PAFAH1B3, FP-rhodamine probe, fluorescence polarization; inhibition, % at 3.39 µM; hit rate 0.28% among 340,000;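 active means inhibition above the screen-wide average of all tested compounds plus 3 SD, cut at about 25% in these data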;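 further: 0% = enzyme with DMSO only and 100% = wells lacking PAFAH1B3 protein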
# Fam108B counter = counter-screen for RBBP9 inhibitors: inhibitors of mouse Fam108B. hit rate 0.33% among 300,000. AID 1947. recombinant Fam108B, FP-Rh probe fluorescence polarization. inhibition, % at 9.51 µM;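 active means inhibition above the screen mean inhibition plus 3 SD, computed separately per campaign, cut at about 18% in these data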;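 further: inhibitors lower polarization as less probe binds the enzyme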
# PAFAH2 FP inh = PAFAH2 (human) inhibition; Q99487; recombinant PAFAH2, FP-rhodamine activity probe, fluorescence polarization; hit rate 0.99% among 340,000; inhibition, % at 3.39 µM;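 active means inhibition above the mean over all tested compounds plus 3 SD, cut at about 30% in these data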;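 further: inhibitors block probe labeling of enzyme so polarization drops; 0% = enzyme with DMSO and 100% = wells lacking PAFAH2 protein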
# PAFAH2 confirm = confirmation of human PAFAH2 inhibitors. shares compounds with PAFAH2 FP inh. recombinant PAFAH2, FP-rhodamine activity probe, fluorescence polarization. inhibition, % at 3.39 µM. hit rate 65% among 2,300;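 active means mean inhibition over three repeats above a set limit taken from the earlier primary screen, cut at about 30% in these data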;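 further: inhibitor blocks binding of rhodamine activity probe so polarization falls; 0% = enzyme with DMSO and 100% = wells lacking PAFAH2 protein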
# Numbers without * were called inactive; x = not tested or not shown. This is a sample that favours compounds with a hit; in the whole collection about 2.9% have one here.
SMILES,PME-1 inh,pPAFAH inh,PAFAH1B2 FP inh,PAFAH1B3 FP inh,Fam108B counter,PAFAH2 FP inh,PAFAH2 confirm
CC1(C)CC(=O)C=C(N=CC2=C(O)CC(C)(C)CC2=O)C1,-9,2,2,-4,-1,33*,7
COc1ccc(Br)c(C(=O)OCC(=O)NC2CCCCCC2)c1,0,14,0,7,x,77*,60*
O=C(COC(=O)C1CCCCC1)Nc1cc([N+](=O)[O-])ccc1F,0,10,18,12,-4,49*,28
COc1ccc(-c2cc(C(=O)N(C)Cc3nc4ccccc4c(=O)[nH]3)c3ccccc3n2)cc1OC,x,-6,7,2,x,-5,x
O=C(COC(=O)c1c(F)cccc1Cl)NC1CCCC1,-2,3,1,0,3,37*,12
C/C=C/C(=O)OCC(=O)Nc1ccc(SC(F)F)cc1,-6,-1,3,1,-9,56*,48*
Nc1c(Cl)cc(Cl)cc1C(=O)OCC(=O)N1CCCC1=O,6,3,14,0,-2,40*,36*
O=S(=O)(O)c1cc(O)ccc1O,0,3,1,6,5,-4,x
C=CCNc1nc2ccccc2nc1NS(=O)(=O)c1ccc(Cl)cc1,7,8,0,15,6,6,x
CSc1ncccc1C(=O)OCC(=O)NC1CC1,x,x,6,10,x,5,x
CC(C)N(C(=O)CN1CCC(c2nc3ccccc3[nH]2)CC1)C(C)C,4,2,-7,-2,-2,-2,x
O=C(COC(=O)Cc1ccc(Cl)cc1)NCc1ccco1,x,15,4,14,x,11,x
NS(=O)(=O)c1cccc(NC(=O)COC(=O)CCC2CCCC2)c1,x,20,8,6,x,24,x
O=c1c2c(nc3nc(Cc4ccccc4)[nH]n13)CCC2,0,7,-3,7,-5,67*,59*
COCCNC(=O)Cc1c(C)c2c(cc(C)c3c(C)coc32)oc1=O,2,3,4,4,-6,4,x
Cc1ccc(S(=O)(=O)N2CCCN(C(=O)c3cc4ccccc4[nH]3)CC2)cc1,-6,0,15,11,-7,-2,x
CCN(CC(=O)Nc1c(F)cccc1F)C(=O)c1ccc(OCC(=O)N2CCOCC2)c(OC)c1,x,x,1,17,x,-3,x
O=C(COC(=O)c1ccc(O)cc1)Nc1ccc2c(c1)OCCO2,x,16,-5,5,x,78*,69*
CCN(CC)c1ccc(/C=N/NC(=O)c2cccc(S(=O)(=O)N3CCOCC3)c2)cc1,5,12,4,1,2,11,x
CC1=CC(C)[C@H](/C=N/n2c(=O)[nH]c3c([nH]c4ccc(C)cc43)c2=O)C(C)C1 (stereo partly specified),3,-2,-1,0,5,-7,x
O=C(COC(=O)c1ccc(O)cc1)Nc1ccccc1,-7,17,-3,8,3,92*,80*
Cc1cccc(NC(=O)c2cccc(NC3=NC4CS(=O)(=O)CC4S3)c2)c1 (stereo unspecified),-3,0,4,2,4,-5,x
O=C(COC(=O)c1c(F)cccc1Cl)NCC1CCCCC1,x,13,3,13,x,60*,43*
Cc1ccc(NC(=O)COC(=O)c2ccc3c(c2)OCCO3)cc1S(=O)(=O)N1CCOCC1,9,9,-2,4,0,81*,74*
COc1cccc(/C=N\NC(C)=O)c1OC/C=C/c1ccccc1,x,x,5,9,x,1,x
SMILES,PME-1 inh,pPAFAH inh,PAFAH1B2 FP inh,PAFAH1B3 FP inh,Fam108B counter,PAFAH2 FP inh,PAFAH2 confirm
Cc1ccc(N(C(=O)c2csnn2)C(C(=O)NC2CCCCC2)c2ccncc2)cc1 (stereo unspecified),-9,4,5,5,4,11,x
COc1cccc(C(=O)COC(=O)c2ccc(NC(C)=O)cc2)c1,-3,-3,4,8,-1,37*,32*
CC(=O)c1ccc(NC(=O)COC(=O)c2c[nH]c3ccccc23)cc1,-11,-4,-10,21,x,45*,29
CN1CCN(C(=O)CN(C)S(=O)(=O)c2ccc(F)cc2)CC1,-2,7,-3,3,0,-10,x
Cc1cc(C(=O)OCC(=O)NC2CCCCC2)c(C)o1,5,7,0,-5,1,84*,63*
Cc1ccc(CNC(=O)C2CCC(=O)N(CCc3cccc(F)c3)C2)cc1 (stereo unspecified),-2,-5,9,8,-1,-2,x
Cc1cccc(NC(=O)COC(=O)c2ccc(C)c(S(=O)(=O)N3CCCCC3)c2)c1,2,19,5,4,x,42*,38*
O=C(COC(=O)c1ccc(-n2cnnn2)cc1)Nc1cc(Cl)ccc1F,-18,-5,-1,-4,x,34*,28
CCN(CC)S(=O)(=O)c1ccc(/C=C/C(=O)OCC(=O)Nc2cccc3ccccc23)cc1,-11,21,-1,-7,-21,53*,62*
COC(=O)c1cc(Br)ccc1NC(=O)CSCc1c(C)noc1C,2,3,4,6,x,3,x
O=C(COC(=O)c1ccc2c(c1)OCO2)Nc1ccccc1Cl,6,1,6,5,x,58*,44*
Cc1ccc(NC(=O)COC(=O)/C=C/c2cccc(Cl)c2)cc1S(=O)(=O)N1CCOCC1,-29,-1,5,-9,-23,60*,50*
O=C(COC(=O)/C=C/c1ccc(F)cc1)Nc1cccc(S(=O)(=O)N2CCCC2)c1,-18,1,-1,0,-9,53*,44*
COc1cc(/C=N/NC(=O)c2ccc3c(c2)OCCO3)cc(Br)c1O,3,7,9,5,2,-7,x
CC(C)(C)NC(=O)COC(=O)/C=C/c1ccc(F)cc1,9,5,0,9,0,65*,47*
N#CC1(NC(=O)COC(=O)c2ccccc2[N+](=O)[O-])CCCCC1,1,10,2,4,2,69*,74*
CCCCCCC(c1c(C)n(C)n(-c2ccccc2)c1=O)c1c(C)n(C)n(-c2ccccc2)c1=O,-14,0,4,2,0,70*,70*
Nc1ccc(C(=O)OCC(=O)Nc2cc([N+](=O)[O-])ccc2F)cc1,5,12,0,-6,2,83*,82*
CCN(CC)CCn1c2c(c(SCC(=O)Nc3ccccc3Cl)nc1=O)CCC2,4,3,-3,6,1,12,x
COc1ccc(C(=O)OCC(=O)NCC2CCCCC2)c(OC)c1,x,x,2,0,x,66*,57*
Cc1cc(C)c(S(=O)(=O)/N=C2\C=C(NS(=O)(=O)c3ccccc3)C(=O)c3ccccc32)c(C)c1,-15,1,0,-5,-4,4,x
